SMILES strings stand for the structures. Inconclusive results are not listed. Entries that show only a call come without a potency. Activity calls are given as the source filed them. The call rests on the fitted dose curve; in most records, active means well fitted cell-killing curve with a large enough effect in the repeat runs; inconclusive means weak or mixed curves, or effect the other way; inactive means flat fitted curve, though single readings scatter.

The values that follow come from PubChem BioAssay (Tox21).
Potency means the concentration at half of the fitted maximal effect.

The assay is described as follows: qHTS assay to identify small molecule agonists of the sonic hedgehog signaling (Shh) pathway - cell viability counter screen (AID 1259366). Further: nearly all actives have a fitted effect of over 50% in size. The note with it: NIH/3T3 Gli1-Luc viability, CellTiter-Fluor, 24 h; series mostly up to 92.4 µM. An excerpt: National Center for Advancing Translational Sciences [NCATS]
NIH Chemical Genomics Center [NCGC]
U.S. Environmental Protection Agency [EPA]
National Institutes of Environmental Health Sciences [NIEHS]
National Toxicology Program [NTP]
U.S. Food and Drug Administration [FDA]
The sonic hedgehog (Shh) pathway is essential for normal embryonic development. Dysregulation of the Shh pathway can cause severe developmental defects in organs. Therefore chemicals that interfere with the pathway are potential developmental toxicants. A cell line designated 3T3Gli1-Luc (DMB/OARSA/CFSAN/FDA, Laurel, MD), a NIH/3T3 derived clone containing stably integrated Gli1-Luc reporter is used to detect chemical interference of the Shh pathway, by changes in the expression of the firefly Luc gene under the control of the Gli1 transcriptional response element. This cell line was used to screen Tox21 libraries for identifying and prioritizing the potential developmental toxicants that interfere Shh pathway. The cytotoxicity of the compounds was tested in parallel by measuring the cell viability using CellTiter-Fluor assay system (Promega, Madison, WI) in the same wells.
Tox21 Assay Protocol Summary:
3T3 Gli1-Luc cells were dispensed at 2,000 per well in 5uL of culture medium into white solid bottom 1536-well plates (Greiner Bio-One, Monroe, NC) using a Multidrop Combi (Thermo Scientific, Waltham, MA) dispenser. The assay plates were incubated at 37 C and 5% CO2 for 4hr, and then 23nL of compounds dissolved in DMSO and positive control were transferred using a Pintool station (Wako, San Diego, CA). The assay plates were incubated at 37C and 5% CO2 for 24hr. For viability read, after 23hr of compound treatment, 1uL of CellTiter-Fluor reagent (Promega Corporation, Madison, WI) was added to each well of the assay plates using Flying Reagent Dispenser (FRD, Aurora Discovery, San Diego, CA) and incubated the assay plates at 37C for 1hr. The fluorescence signal was quantified using a ViewLux plate reader (Perkin Elmer, Shelton, CT).
(qHTS replaces the single test concentration by a dilution series.)
As for `Nc1ccc(C(=O)OCC(O)CO)cc1` (stereo not given), the Potency result is “inactive”.
Take `CC(=O)OC(C)c1ccccc1` (stereo not given): the Potency result was “inactive”.
In the case of `C[N+](C)(C)CC(O)CCl` (stereo not given) it was “inactive”; in that of `C[C@@H]1C[C@H]2[C@@H]3C[C@H](F)C4=CC(=O)C=C[C@]4(C)[C@@]3(F)[C@@H](O)C[C@]2(C)[C@@]1(O)C(=O)CO`, “inactive”; in that of `CNCc1ccccc1`, “inactive”.
Take `CN[C@@H]1[C@H](O)[C@H](NC)[C@H]2O[C@@]3(O)C(=O)C[C@@H](C)O[C@H]3O[C@@H]2[C@H]1O`: the Potency entry was “inactive”.
In the case of `Nc1nc(=O)n([C@@H]2O[C@H](CO)[C@@H](O)[C@@H]2F)cc1I` it was “inactive”.
The result for `COc1cc([N+](=O)[O-])ccc1N` reads 54.5 µM (active); that for `O=P(O)(O)OCC(O)CO` (stereo not given), “inactive”; that for `CC(C)CCO`, “inactive”.
The result for `Cc1c(C(C)C)c(=O)n(-c2ccccc2)n1C` reads “inactive”; that for `CCC(=O)OCCC(C)CCC=C(C)C` (stereo not given), “inactive”.
With `C=CC(C)(O)CC/C=C(\C)CC` (stereo not given), the Potency result is “inactive”.
The result for `CCCCCCCCCOCC1CO1` (stereo not given) reads “inactive”; that for `C=CCOC(=O)c1ccc(C(=O)OCC=C)c(C(=O)OCC=C)c1`, “inactive”; that for `c1ccccc1`, “inactive”.
The result for `COCCOCCOCCOC` reads “inactive”; that for `NS(=O)(=O)c1cc2c(cc1Cl)NC(CC1CCCC1)NS2(=O)=O` (stereo not given), “inactive”; that for `O=C(c1ccc2c(c1)C(=O)OC2=O)c1ccc2c(c1)C(=O)OC2=O`, “inactive”.
In the case of `O=C(COCCOCCOCC(=O)Nc1c(I)cc(I)c(C(=O)O)c1I)Nc1c(I)cc(I)c(C(=O)O)c1I` it was “inactive”; in that of `CC(=O)c1ccc(OCC(=O)N2CCCCC2)cc1`, “inactive”.
As to `FC(F)(F)c1ccc(Cl)cc1Cl`, the Potency entry is “inactive”.
Take `CC(CC(=O)O)CC(C)(C)C` (stereo not given): the Potency entry was “inactive”.
Consider `CC(C)CCCCCCOC(=O)C1CCCCC1C(=O)OCCCCCCC(C)C` (stereo not given), for which the Potency entry was “inactive”.
With `CC(=O)/C=C/c1ccco1`, the Potency result was “inactive”.
In the case of `COC(OC)C(C)c1ccccc1` (stereo not given) it was “inactive”.
The result for `CCCCCCCC/C=C\CCCCCCCC(=O)OC[C@@H](O)[C@H]1OC[C@H](O)[C@H]1O` reads “inactive”; that for `O=C1NC2NC(=O)NC2N1` (stereo not given), “inactive”; that for `O=c1cc(O)c(Cl)c[nH]1`, “inactive”.
In the case of `Oc1ccccc1Cc1ccccc1O` it was “inactive”.
For the compound `O=C(O)CCNC(=O)c1ccccc1`, the Potency result was “inactive”.
In the case of `NS(=O)(=O)c1ccc(Cl)c(S(N)(=O)=O)c1` it was “inactive”; in that of `Cc1oc(=O)oc1CN1CCN(c2cc3c(cc2F)c(=O)c(C(=O)O)c2n3C(C)S2)CC1` (stereo not given), “inactive”.
The result for `Cc1ccccc1N1CCN(CCc2nnc3n2CCCC3)CC1` reads “inactive”; that for `CC(=O)OC(C(=O)c1ccccc1)c1ccccc1` (stereo not given), “inactive”; that for `CCCCOC(=O)C(=O)OCCCC`, “inactive”.
In the case of `CCc1nccnc1C` it was “inactive”.
`CCCO`: the Potency entry was “inactive”.
In the case of `COc1cccc2sc(N)nc12` it was “inactive”; in that of `NC(Cc1c[nH]c2ccccc12)C(=O)O` (stereo not given), “inactive”.
